Measured values: the supplement of paper PMC9694430

Key:
Assay in all cases: thermal shift delta Tm vs DMSO control; higher = stronger stabilization (binding)
Settings in all cases: 12.5 µM; protein concentration 2 µM
LOC_OS01G01410-cb001 = system: LOC_OS01G01410-cb001
Procedure, shortened: (§1)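 Heating from 25°C to 95°C at 0.05°C/s, fluorescence was recorded for 19.5 μl wells of 2 μM E. coli-expressed, purified rice kinase domain in 100 mM potassium phosphate pH 7.5, 150 mM NaCl, 10% glycerol and 5 × SYPRO Orange with compound in DMSO. Boltzmann fits gave melting temperatures for this differential scanning fluorimetry assay. The shift reported is the mean of three replicates against the DMSO-only protein.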

LOC_OS01G02750-cb003 = system: LOC_OS01G02750-cb003
Procedure, shortened: as §1

LOC_OS01G10900-cb004 = system: LOC_OS01G10900-cb004
Procedure, shortened: as §1

LOC_OS01G13800-cb001 = system: LOC_OS01G13800-cb001
Procedure, shortened: as §1

LOC_OS01G14860-cb001 = system: LOC_OS01G14860-cb001
Procedure, shortened: as §1

LOC_OS01G21960-cb002 = system: LOC_OS01G21960-cb002
Procedure, shortened: as §1

LOC_OS01G39600-cb002 = system: LOC_OS01G39600-cb002
Procedure, shortened: as §1

LOC_OS01G48390-cb002 = system: LOC_OS01G48390-cb002
Procedure, shortened: as §1

LOC_OS01G51400-cb002 = system: LOC_OS01G51400-cb002
Procedure, shortened: as §1

LOC_OS01G52050-cb004 = system: T1, LOC_OS01G52050-cb004
T1 sequence (whole entry): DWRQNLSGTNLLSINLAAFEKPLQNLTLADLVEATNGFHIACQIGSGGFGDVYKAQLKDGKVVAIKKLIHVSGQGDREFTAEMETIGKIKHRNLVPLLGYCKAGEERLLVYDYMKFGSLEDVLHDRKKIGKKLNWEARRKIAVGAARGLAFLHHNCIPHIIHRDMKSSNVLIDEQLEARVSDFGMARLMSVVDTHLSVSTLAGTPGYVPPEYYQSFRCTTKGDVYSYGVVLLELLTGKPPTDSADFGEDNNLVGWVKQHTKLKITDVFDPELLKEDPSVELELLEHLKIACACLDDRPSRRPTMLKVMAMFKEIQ
Procedure, shortened: as §1
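Further: purified Escherichia coli-expressed rice kinase domain construct.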

| Compound | thermal shift delta Tm (LOC_OS01G01410-cb001) [°C] | thermal shift delta Tm (LOC_OS01G02750-cb003) [°C] | thermal shift delta Tm (LOC_OS01G10900-cb004) [°C] | thermal shift delta Tm (LOC_OS01G13800-cb001) [°C] | thermal shift delta Tm (LOC_OS01G14860-cb001) [°C] | thermal shift delta Tm (LOC_OS01G21960-cb002) [°C] | thermal shift delta Tm (LOC_OS01G39600-cb002) [°C] | thermal shift delta Tm (LOC_OS01G48390-cb002) [°C] | thermal shift delta Tm (LOC_OS01G51400-cb002) [°C] | thermal shift delta Tm (LOC_OS01G52050-cb004) [°C] |
| --- | --- | --- | --- | --- | --- | --- | --- | --- | --- | --- |
| Cc1cc(C(=O)NOCCO)c(Nc2ccc(I)cc2F)n(C)c1=O | 0.56 | 0.29 | 0.4 | 0.2 | 0.16 | 0.85 | -0.46 | 0.25 | -0.04 | -0.21 |
| CN1CCN(c2ccc(OC(F)(F)F)c(Nc3ncc4c(n3)-c3c(c(C(N)=O)nn3CCO)CC4)c2)CC1 | 0.81 | 1.85 | 0.67 | -0.54 | 0.5 | 0.64 | 0.04 | -0.15 | 0.17 | 1.03 |
| CC(C)(O)CC(=O)NCCn1ccc2ncnc(Nc3ccc(Oc4cccc(C(F)(F)F)c4)c(Cl)c3)c21 | 1.78 | 3.42 | 1.92 | 0.44 | 1.32 | 1.64 | 3.99 | 2.26 | 1.72 | 4.47 |
| CC(C)CC(=O)Nc1n[nH]c2c1CN(C(=O)C1CCN(C)CC1)C2(C)C | 0.12 | 1.36 | 0.4 | 0.44 | 6.4 | 1.05 | -0.1 | 0.75 | 0.45 | 0.59 |
| COc1ccc2[nH]cc(/C=C3\C(=O)Nc4ccc(NC(=O)CCN5CCCCC5)cc43)c2c1 | 0.24 | 1.49 | 0.91 | 1.6 | 2.18 | 1.64 | 0.22 | 0.82 | 0.58 | 0.72 |
| CNC(=O)Nc1ccc(-c2nc(N3CC4CCC(C3)O4)c3cnn(C4CCC5(CC4)OCCO5)c3n2)cc1 | 0.49 | 1.08 | 0.69 | 0.32 | 0.37 | 1.21 | -0.16 | 0.79 | 0.4 | 0.38 |
| C=CC(=O)Nc1cccc(Sc2nc(Nc3ccc(N4CCN(C)CC4)cc3)ncc2Cl)c1 | 3.81 | 1.58 | 5.27 | -0.1 | 1.89 | 0.88 | 6.99 | 7.06 | 1.43 | 4.22 |
| CC(C)(C)c1cc(NC(=O)Nc2ccc(Oc3ccnc4[nH]c(=O)cnc34)cc2F)n(-c2ccccc2)n1 | -0.24 | 1.82 | 0.63 | 0.95 | 6.67 | 0.63 | 0.19 | 0.23 | 0.46 | 0.84 |
| Oc1cc(CNC(=S)/C=C/c2cc(O)c(O)c(Br)c2)cc(O)c1O | 4.72 | 1.04 | -0.23 | 4.09 | 2.93 | 5.85 | 0.87 | 0.74 | 1.58 | 1.78 |
| COc1cc2ncnc(Nc3ccc(F)c(Cl)c3)c2cc1OCCCN1CCOCC1 [Gefitinib (ZD1839)] | 1.27 | 0.13 | 3.7 | 0.4 | 0.18 | -0.07 | 1.46 | 2.87 | 0.02 | 0.77 |
| O=C(NOCC(O)CO)c1cc(Br)c(F)c(F)c1Nc1ccc(I)cc1F (stereo not given) | 0.9 | 3.49 | 1.07 | 1.05 | 1.29 | 1.44 | 0.76 | 1.12 | 0.46 | 2.46 |
| O=C1NC(=O)/C(=C/c2cccc(C(F)(F)F)c2)S1 | -0.06 | 0.14 | 0.2 | 0.24 | 0.12 | 0.28 | -0.09 | 0.08 | 0.11 | 0.12 |
| Cc1ncc(-c2ccnc(Nc3ccc(S(C)(=O)=O)cc3)n2)n1C(C)C | 2.46 | 2.34 | 0.85 | 0.21 | 7.5 | 2.32 | 2.92 | 0.66 | 0.48 | 4.34 |
| C=CC(=O)N1CCC[C@@H](n2nc(-c3ccc(Oc4ccccc4)cc3)c3c(N)ncnc32)C1 | 0.18 | 0.65 | 0.59 | 0.2 | 0 | 0.24 | 0.74 | 0.52 | 0.21 | 0.5 |
| CC(C)n1nc(-c2cc3cc(O)ccc3[nH]2)c2c(N)ncnc21 [Torkinib (PP242)] | 0.97 | 0.22 | 0.64 | 0.08 | 0.52 | 0.37 | -0.17 | 0.78 | 0.2 | 0.85 |
| CNC(=O)c1cc(Oc2ccc3nc(N[C@@H]4CCCC[C@H]4O)sc3c2)ccn1 | 0.03 | 2.05 | 1.18 | 0.41 | -0.2 | 0.67 | -0.55 | 0.91 | 0.42 | 0.41 |
| Cc1cccc(Nc2nc(NC3CCCCC3N)ncc2C(N)=O)c1 (stereo not given) | 0.04 | 1.48 | 0.43 | -0.24 | 1.5 | 1.75 | 0.32 | 0.09 | 0.29 | 6.64 |
| O=C(Nc1nccs1)C(c1cc(F)ccc1O)N1Cc2ccccc2C1=O (stereo not given) | 0.29 | 0.35 | 0.25 | -0.01 | 0.4 | 0.48 | -0.23 | -0.1 | -0.02 | -0.31 |
| CNC(=O)c1nn(C)c2c1C(C)(C)Cc1cnc(Nc3ccc(N4CCN(C)CC4)cc3)nc1-2 | 2.97 | 4.29 | 7.64 | -1.53 | 0.36 | 1.9 | 0.04 | 1.65 | 0.17 | 5.55 |

| Compound | thermal shift delta Tm (LOC_OS01G01410-cb001) [°C] | thermal shift delta Tm (LOC_OS01G02750-cb003) [°C] | thermal shift delta Tm (LOC_OS01G10900-cb004) [°C] | thermal shift delta Tm (LOC_OS01G13800-cb001) [°C] | thermal shift delta Tm (LOC_OS01G14860-cb001) [°C] | thermal shift delta Tm (LOC_OS01G21960-cb002) [°C] | thermal shift delta Tm (LOC_OS01G39600-cb002) [°C] | thermal shift delta Tm (LOC_OS01G48390-cb002) [°C] | thermal shift delta Tm (LOC_OS01G51400-cb002) [°C] | thermal shift delta Tm (LOC_OS01G52050-cb004) [°C] |
| --- | --- | --- | --- | --- | --- | --- | --- | --- | --- | --- |
| CN1CCN(c2ccc(C(=O)Nc3n[nH]c4ccc(Cc5cc(F)cc(F)c5)cc34)c(NC3CCOCC3)c2)CC1 [Entrectinib (RXDX-101)] | 2.21 | 2.9 | 4.99 | -0.49 | 0.18 | 1.51 | 3.51 | 5.48 | 0.15 | 0.2 |
| Cc1cc(Nc2ncnc3ccc(-c4ccc(CNCCS(C)(=O)=O)o4)cc23)ccc1Oc1ccn2ncnc2c1 [HER2-Inhibitor-1] | 1.34 | 2.06 | 3.1 | 0.55 | 2.31 | 1.18 | 3.89 | 0.83 | 0.03 | 1.36 |
| COc1cc2ncnc(Nc3cccc(Cl)c3)c2cc1OC [AG-1478 (Tyrphostin AG-1478)] | 1.49 | 1.82 | 0.65 | 0.5 | 0.56 | 0.99 | 1.07 | 2.73 | 0.17 | 1.69 |
| COc1ccc(-c2ccc3c(N4CCOC[C@@H]4C)nc(N4CCOC[C@@H]4C)nc3n2)cc1CO | 0.54 | 0.23 | 0.08 | 0.21 | 0 | -0.12 | -0.26 | 0.01 | -0.16 | 0.06 |
| CCn1c(-c2nonc2N)nc2cnc(Oc3cccc(NC(=O)c4ccc(OCCN5CCOCC5)cc4)c3)cc21 | 0.15 | 1.24 | 1.47 | 0.89 | 6.06 | 0.9 | 0.75 | 1.02 | 0.31 | 0.93 |
| C[C@@]1(C(=O)Nc2ccc(F)nc2)CCCN1c1nc(Nc2cc(C3CC3)n[nH]2)c2cccn2n1 | 1.85 | 3.65 | 0.11 | 0.04 | 3.52 | 0.38 | 4.9 | 1.12 | 0.67 | 0.49 |
| Cc1ccccc1CN1C2=NCCN2C(=O)C2=C1CCN(Cc1ccccc1)C2 [TIC10 Analogue] | 0.06 | 2.43 | 0.31 | -0.07 | 0.07 | 0.85 | -3.24 | 0.44 | 0.5 | -0.27 |
| C=C[C@@](C)(/C=C/c1ccc(O)cc1)CCC=C(C)C [Bakuchiol] | 1 | 1.1 | 1.06 | 0.03 | 0.91 | 0.52 | 0.57 | 0.85 | 0.52 | 3.47 |
| FC(F)(F)c1ccc(/C=C/c2nc(COc3ccc(CCCCn4ccnn4)cc3)co2)cc1 [Mubritinib (TAK 165)] | 0.34 | -0.49 | 0.23 | 0.16 | 0.08 | -0.04 | -0.52 | 0.23 | -0.08 | 0.24 |
| CN(C)C[C@@H]1CCn2cc(c3ccccc32)C2=C(C(=O)NC2=O)c2cn(c3ccccc23)CCO1 | 1.3 | 0.71 | 0.95 | 1.16 | 2.41 | 2.83 | 2.85 | 0.62 | -0.02 | -0.62 |
| C[C@@H]1COCCN1c1cc(C2([S@](C)(=N)=O)CC2)nc(-c2cc[nH]c3nccc2-3)n1 | 0.28 | 0.13 | -0.04 | 0.31 | -0.19 | -0.02 | -0.99 | -0.04 | -0.01 | -0.09 |
| C#Cc1cccc(Nc2ncnc3cc4c(cc23)OCCOCCOCCO4)c1 [Icotinib] | -0.52 | 0.8 | 0.96 | 0.01 | 0.16 | 0.74 | 2.84 | 2.19 | 0.45 | 0.36 |
| Cn1cc(C2=C(c3ccc(Cl)cc3Cl)C(=O)NC2=O)c2ccccc21 | 4.05 | 13.7 | 6.42 | 1.69 | 6.48 | 4.64 | 18.2 | 2.99 | 13.9 | 14.6 |
| O=C(NOCCO)c1ccc2cncn2c1Nc1ccc(I)cc1F | 1.18 | 5.7 | 1.31 | 1.55 | 3.41 | 0.59 | -0.21 | 1.12 | 0.54 | 0.41 |
| O=C1Nc2ccccc2/C1=C1/Nc2ccccc2C1=O [Indirubin] | 1.5 | -0.12 | 3.43 | -0.14 | 3.18 | 0.67 | -4.22 | 0.94 | 0.43 | 0.55 |
| O=C(Nc1nc2cccc(-c3ccc(CN4CCS(=O)(=O)CC4)cc3)n2n1)C1CC1 [Filgotinib (GLPG0634)] | 0.4 | 0.46 | 0.17 | 0.3 | 0.5 | 0.89 | -0.06 | 0.26 | 0.32 | 1.03 |
| COc1cc(OC)cc(-c2cc3cnc(N)nc3nc2NC(=O)NC(C)(C)C)c1 | 0.51 | 1.48 | 0.1 | 0.07 | 0.48 | 0.33 | -0.76 | 0.85 | 0.05 | 1.75 |
| O=C(O)c1ccc(Nc2ncc3c(n2)-c2ccc(Cl)cc2C(c2c(F)cccc2F)=NC3)cc1 | 1.36 | -0.24 | -0.28 | 0.41 | 0.03 | -0.02 | 0.1 | 0.02 | -0.16 | 0.07 |
